Measurements reported in the supplement of paper PMC7724964.

How the values were obtained:
Experiment in all cases: phage ELISA signal ratio (GST-PRM binding over GST background); higher = stronger binding of peptide-phage to the PRM
[1] = biological target: T1, MDM4 26-106 SWIB (domain begin residue: 26, domain end residue: 106), O15151
T1 chain: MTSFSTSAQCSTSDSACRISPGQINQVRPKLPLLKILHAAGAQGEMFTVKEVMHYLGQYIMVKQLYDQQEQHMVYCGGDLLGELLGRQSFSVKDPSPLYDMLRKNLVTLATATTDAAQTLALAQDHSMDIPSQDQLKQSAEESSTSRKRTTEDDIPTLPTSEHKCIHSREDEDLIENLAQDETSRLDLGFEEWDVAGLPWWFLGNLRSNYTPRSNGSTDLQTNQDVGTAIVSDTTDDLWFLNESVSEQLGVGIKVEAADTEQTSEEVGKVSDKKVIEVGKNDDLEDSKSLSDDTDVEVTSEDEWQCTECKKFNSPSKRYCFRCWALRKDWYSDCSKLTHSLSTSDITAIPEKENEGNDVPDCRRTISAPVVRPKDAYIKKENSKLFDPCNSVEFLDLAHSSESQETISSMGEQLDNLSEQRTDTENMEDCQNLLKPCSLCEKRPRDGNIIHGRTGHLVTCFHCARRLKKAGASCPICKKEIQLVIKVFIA
Outline: (§1)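 An M13 phage library with randomized hexadecapeptides on the gene-8 major coat protein, each peptide lacking cysteine and flanked by glycine, was selected for five rounds against human peptide recognition domains fused to the C-terminus of glutathione S-transferase (GST) and expressed in 96-well plates. Approximately 48 clones from rounds 4 and 5 went to phage ELISA. The reported value is the ELISA signal on the GST-domain fusion over the signal on GST alone, and positive clones were sequenced.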

[2] = biological target: T2, MYL6 4-151 EF-hand_6 (domain begin residue: 4, domain end residue: 151), P60660
T2 chain: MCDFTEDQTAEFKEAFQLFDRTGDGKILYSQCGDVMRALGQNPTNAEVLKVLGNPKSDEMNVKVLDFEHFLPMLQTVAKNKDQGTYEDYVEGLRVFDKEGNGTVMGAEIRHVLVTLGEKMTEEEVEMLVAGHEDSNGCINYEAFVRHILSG
Outline: as §1

[3] = biological target: T3, NFKBIA 70-282 EF-hand_6 (domain begin residue: 70, domain end residue: 282), P25963
T3 chain: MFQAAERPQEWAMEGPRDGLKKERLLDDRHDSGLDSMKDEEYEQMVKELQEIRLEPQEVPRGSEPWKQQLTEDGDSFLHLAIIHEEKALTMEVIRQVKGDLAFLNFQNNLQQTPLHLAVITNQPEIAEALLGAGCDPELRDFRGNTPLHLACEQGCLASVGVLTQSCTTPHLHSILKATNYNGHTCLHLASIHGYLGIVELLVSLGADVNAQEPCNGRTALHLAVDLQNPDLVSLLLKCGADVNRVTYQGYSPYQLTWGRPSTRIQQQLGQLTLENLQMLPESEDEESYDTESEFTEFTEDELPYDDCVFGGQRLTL
Outline: as §1

[4] = biological target: T4, NR1D2 386-579 Hormone_recep (domain begin residue: 386, domain end residue: 579), Q14995
T4 chain: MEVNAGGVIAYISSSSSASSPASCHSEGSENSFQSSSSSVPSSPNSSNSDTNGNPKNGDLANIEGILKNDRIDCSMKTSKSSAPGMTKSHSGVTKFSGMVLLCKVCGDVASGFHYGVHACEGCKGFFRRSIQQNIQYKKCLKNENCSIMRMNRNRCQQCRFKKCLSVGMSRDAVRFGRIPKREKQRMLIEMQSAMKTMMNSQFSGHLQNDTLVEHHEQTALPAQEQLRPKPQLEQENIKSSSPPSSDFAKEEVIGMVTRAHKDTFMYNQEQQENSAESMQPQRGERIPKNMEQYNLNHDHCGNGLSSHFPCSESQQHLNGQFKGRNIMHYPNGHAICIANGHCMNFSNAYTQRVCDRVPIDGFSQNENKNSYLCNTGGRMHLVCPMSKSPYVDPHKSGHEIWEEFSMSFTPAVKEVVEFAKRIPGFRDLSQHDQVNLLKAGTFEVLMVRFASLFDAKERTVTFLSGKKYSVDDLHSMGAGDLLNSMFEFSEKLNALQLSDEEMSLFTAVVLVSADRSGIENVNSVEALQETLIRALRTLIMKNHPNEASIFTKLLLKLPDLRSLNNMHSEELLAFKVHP
Outline: as §1

[5] = biological target: MAD2L1 2-205 HORMA (domain begin residue: 2, domain end residue: 205), Q13257
Chain of MAD2L1 2-205 HORMA (domain begin residue: 2, domain end residue: 205), Q13257 (Q13257 whole entry): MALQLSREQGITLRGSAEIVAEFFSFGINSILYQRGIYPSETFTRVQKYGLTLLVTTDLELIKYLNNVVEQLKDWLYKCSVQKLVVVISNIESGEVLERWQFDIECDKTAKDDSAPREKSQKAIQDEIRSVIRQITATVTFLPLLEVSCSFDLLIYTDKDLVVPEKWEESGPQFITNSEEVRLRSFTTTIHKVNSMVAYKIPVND
Outline: as §1

[6] = biological target: MSH6 89-203 PWWP (domain begin residue: 89, domain end residue: 203), P52701
Chain of MSH6 89-203 PWWP (domain begin residue: 89, domain end residue: 203), P52701 (P52701 whole entry): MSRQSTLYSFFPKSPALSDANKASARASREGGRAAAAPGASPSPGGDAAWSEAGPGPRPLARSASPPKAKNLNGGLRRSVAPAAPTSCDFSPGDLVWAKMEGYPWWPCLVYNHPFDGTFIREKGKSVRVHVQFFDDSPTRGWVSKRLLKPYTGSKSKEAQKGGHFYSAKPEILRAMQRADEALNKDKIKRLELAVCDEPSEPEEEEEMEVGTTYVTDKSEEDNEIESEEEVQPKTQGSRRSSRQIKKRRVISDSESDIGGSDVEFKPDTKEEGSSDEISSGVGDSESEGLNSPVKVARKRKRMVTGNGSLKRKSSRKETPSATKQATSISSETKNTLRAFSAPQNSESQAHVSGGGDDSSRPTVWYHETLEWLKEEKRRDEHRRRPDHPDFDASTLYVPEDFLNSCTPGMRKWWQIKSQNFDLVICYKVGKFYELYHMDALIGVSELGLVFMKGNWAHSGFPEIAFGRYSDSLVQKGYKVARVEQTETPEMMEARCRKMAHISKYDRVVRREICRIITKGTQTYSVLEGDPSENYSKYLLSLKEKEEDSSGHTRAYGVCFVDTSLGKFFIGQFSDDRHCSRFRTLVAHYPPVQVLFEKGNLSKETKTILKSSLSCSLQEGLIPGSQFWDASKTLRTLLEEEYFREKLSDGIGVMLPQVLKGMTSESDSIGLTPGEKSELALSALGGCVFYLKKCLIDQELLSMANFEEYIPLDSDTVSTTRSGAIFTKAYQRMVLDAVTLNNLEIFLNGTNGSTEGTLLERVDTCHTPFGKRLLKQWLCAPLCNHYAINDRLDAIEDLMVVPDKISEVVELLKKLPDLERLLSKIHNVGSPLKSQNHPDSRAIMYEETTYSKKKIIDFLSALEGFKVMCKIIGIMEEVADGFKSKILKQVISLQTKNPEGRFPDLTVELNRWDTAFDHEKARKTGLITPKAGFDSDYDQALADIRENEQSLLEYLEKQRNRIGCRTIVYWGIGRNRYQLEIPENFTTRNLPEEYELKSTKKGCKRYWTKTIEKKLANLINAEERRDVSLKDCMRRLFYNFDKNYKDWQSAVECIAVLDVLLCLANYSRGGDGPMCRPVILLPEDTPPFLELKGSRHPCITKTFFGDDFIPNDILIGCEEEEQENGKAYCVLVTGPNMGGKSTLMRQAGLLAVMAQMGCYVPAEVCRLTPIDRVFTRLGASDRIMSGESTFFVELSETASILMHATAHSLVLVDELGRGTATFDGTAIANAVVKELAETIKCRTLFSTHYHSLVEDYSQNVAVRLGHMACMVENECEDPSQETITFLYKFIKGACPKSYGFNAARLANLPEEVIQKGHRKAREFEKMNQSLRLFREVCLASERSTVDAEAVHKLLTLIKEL
Outline: as §1

[7] = biological target: T5, ZGPAT 120-268 zf-CCCH+TUDOR (domain begin residue: 120, domain end residue: 268), Q8N5A5
T5 chain: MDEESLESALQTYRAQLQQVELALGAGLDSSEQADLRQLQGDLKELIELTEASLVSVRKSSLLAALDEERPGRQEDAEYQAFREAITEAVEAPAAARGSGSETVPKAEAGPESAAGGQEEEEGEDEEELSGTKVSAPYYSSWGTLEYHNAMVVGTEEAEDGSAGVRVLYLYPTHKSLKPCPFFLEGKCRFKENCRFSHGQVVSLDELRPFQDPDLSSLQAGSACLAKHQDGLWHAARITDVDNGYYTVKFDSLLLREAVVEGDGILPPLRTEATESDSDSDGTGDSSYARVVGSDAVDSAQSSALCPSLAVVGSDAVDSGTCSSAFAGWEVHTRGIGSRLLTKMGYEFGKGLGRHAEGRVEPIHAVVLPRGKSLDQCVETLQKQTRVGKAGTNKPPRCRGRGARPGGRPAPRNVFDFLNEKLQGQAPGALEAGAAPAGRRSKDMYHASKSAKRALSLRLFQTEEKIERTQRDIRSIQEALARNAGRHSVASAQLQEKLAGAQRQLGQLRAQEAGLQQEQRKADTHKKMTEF
Outline: as §1

[8] = biological target: T6, NR1H3 204-447 Hormone_recep (domain begin residue: 204, domain end residue: 447), Q13133
T6 chain: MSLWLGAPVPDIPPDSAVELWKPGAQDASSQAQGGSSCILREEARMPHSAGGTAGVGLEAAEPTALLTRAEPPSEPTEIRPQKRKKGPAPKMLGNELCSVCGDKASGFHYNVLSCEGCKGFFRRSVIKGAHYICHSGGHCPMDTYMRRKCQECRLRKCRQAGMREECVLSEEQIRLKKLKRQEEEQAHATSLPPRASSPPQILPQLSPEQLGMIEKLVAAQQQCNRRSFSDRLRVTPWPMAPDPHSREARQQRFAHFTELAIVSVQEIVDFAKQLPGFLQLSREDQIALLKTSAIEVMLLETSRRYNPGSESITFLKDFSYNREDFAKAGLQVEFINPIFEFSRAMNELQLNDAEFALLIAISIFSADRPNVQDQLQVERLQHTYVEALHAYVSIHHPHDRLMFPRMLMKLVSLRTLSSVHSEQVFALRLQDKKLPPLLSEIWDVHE
Outline: as §1

[9] = biological target: SETD1A 2-220 RRM_1 (domain begin residue: 2, domain end residue: 220), O15047
Chain of SETD1A 2-220 RRM_1 (domain begin residue: 2, domain end residue: 220), O15047 (O15047 whole entry): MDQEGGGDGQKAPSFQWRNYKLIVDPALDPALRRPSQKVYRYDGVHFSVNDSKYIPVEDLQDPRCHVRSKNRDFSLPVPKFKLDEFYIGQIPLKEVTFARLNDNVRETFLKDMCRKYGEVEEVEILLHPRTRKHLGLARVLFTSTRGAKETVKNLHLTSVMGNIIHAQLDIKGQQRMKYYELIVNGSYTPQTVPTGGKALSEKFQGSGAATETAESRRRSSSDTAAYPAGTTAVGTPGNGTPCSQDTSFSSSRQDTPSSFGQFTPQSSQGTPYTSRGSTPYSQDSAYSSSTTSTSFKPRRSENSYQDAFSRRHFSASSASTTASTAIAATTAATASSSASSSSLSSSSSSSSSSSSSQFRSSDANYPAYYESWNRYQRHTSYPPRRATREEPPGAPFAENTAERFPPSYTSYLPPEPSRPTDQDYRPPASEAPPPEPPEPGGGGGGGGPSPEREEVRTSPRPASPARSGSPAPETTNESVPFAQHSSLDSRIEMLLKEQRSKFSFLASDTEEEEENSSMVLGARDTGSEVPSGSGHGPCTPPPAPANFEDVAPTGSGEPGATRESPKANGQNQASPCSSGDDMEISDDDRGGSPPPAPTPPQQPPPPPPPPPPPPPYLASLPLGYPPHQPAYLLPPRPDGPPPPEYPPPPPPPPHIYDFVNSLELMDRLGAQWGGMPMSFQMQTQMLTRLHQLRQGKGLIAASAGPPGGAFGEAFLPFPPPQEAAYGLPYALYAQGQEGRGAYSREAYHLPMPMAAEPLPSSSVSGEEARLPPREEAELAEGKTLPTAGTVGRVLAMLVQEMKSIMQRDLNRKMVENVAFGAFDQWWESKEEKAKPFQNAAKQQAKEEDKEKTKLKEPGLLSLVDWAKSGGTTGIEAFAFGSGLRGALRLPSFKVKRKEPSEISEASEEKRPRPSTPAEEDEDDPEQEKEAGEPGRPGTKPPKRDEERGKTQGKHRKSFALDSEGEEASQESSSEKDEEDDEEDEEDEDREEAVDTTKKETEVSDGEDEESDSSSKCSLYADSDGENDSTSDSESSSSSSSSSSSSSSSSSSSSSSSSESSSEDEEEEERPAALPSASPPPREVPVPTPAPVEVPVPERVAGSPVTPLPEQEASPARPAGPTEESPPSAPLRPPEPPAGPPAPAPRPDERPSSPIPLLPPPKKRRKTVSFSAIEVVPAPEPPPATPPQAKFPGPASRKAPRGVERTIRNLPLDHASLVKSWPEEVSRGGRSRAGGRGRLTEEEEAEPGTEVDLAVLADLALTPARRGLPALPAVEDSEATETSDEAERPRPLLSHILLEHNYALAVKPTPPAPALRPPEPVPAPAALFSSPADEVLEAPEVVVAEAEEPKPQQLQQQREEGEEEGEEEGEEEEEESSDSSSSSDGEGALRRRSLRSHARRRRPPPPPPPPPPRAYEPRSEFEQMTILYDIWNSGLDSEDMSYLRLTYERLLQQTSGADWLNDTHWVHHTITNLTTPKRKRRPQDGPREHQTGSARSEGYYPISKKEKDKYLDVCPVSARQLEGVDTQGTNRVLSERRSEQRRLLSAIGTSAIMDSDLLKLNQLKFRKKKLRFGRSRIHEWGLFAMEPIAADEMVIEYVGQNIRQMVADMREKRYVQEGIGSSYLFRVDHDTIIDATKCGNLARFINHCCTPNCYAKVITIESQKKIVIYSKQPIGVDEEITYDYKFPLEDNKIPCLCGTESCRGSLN
Outline: as §1

[10] = biological target: T7, NR1H2 203-460 Hormone_recep (domain begin residue: 203, domain end residue: 460), P55055
T7 chain: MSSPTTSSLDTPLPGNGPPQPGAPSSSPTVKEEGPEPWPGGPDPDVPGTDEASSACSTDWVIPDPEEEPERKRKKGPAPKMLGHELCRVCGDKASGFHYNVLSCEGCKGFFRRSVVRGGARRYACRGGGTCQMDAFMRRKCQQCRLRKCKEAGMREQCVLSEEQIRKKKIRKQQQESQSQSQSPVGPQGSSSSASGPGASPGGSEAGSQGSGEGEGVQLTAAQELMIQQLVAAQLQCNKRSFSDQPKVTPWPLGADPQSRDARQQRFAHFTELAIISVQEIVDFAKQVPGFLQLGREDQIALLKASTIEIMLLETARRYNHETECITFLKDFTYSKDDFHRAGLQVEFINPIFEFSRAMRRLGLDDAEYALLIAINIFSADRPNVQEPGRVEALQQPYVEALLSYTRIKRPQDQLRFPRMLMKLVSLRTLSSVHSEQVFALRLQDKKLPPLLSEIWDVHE
Outline: as §1

Binder: KMELSFWEFWQVLQHE
- phage ELISA signal ratio [1]: 18

Binder: IFQYIVVQIGNTMYVI
- phage ELISA signal ratio [2]: 9.03

Binder: WVDEWTDVVQPMYYYD
- phage ELISA signal ratio [3]: 18.3

Binder: WQDAWMQAMEQIYPPL
- phage ELISA signal ratio [4]: 6.57

Binder: VWYHWQPPDSPINVIE
- phage ELISA signal ratio [5]: 11.6

Binder: DSNIWLTRGPVHNTQQ
- phage ELISA signal ratio [5]: 14.1

Binder: DPMSDLFMHNPFVQEP
- phage ELISA signal ratio [6]: 7.54
- phage ELISA signal ratio [7]: 8.79

Binder: VDPDWWDWMMSQLDTN
- phage ELISA signal ratio [8]: 6.41

Binder: DFMDFWEDATMGLVGT
- phage ELISA signal ratio [1]: 21.7

Binder: QWWVFHVGDQMYWAYV
- phage ELISA signal ratio [2]: 3.08

Binder: VWPDIYPELQFLHMMY
- phage ELISA signal ratio [8]: 5.69

Binder: TSYDPWVMEGMTQVVA
- phage ELISA signal ratio [6]: 6.43
- phage ELISA signal ratio [9]: 7.68

Binder: SADSMYPELDWLVWAM
- phage ELISA signal ratio [8]: 10

Binder: PHGITDVWAQWFVEML
- phage ELISA signal ratio [4]: 5.27

Binder: DYMAIWDHIPLKDAGF
- phage ELISA signal ratio [6]: 6.88

Binder: FVEMWNDMMFEDWDLV
- phage ELISA signal ratio [1]: 26.4

Binder: YFEMLEDDGVWTAPNW
- phage ELISA signal ratio [3]: 4.27

Binder: FTAQDVLSHMSLWEFT
- phage ELISA signal ratio [1]: 21.7

Binder: VWYRFEPAPMPKPHGQ
- phage ELISA signal ratio [5]: 20.4

Binder: YMVEEHYYDLMQMLGS
- phage ELISA signal ratio [3]: 11

Binder: AVFSQLWEAMPAVDWT
- phage ELISA signal ratio [1]: 14.9

Binder: MYRAPDAYDDHQVYVS
- phage ELISA signal ratio [3]: 7.46

Binder: DNPNLTPGLWSWYTFF
- phage ELISA signal ratio [10]: 11.4

Binder: TWWHLAGPRSHLTTSY
- phage ELISA signal ratio [5]: 12.8

Binder: YFYTQVNGIWYKWVLS
- phage ELISA signal ratio [2]: 4.86

Binder: QHSAMSAVWHFGPMWY
- phage ELISA signal ratio [5]: 15

Binder: WYMESLWQPDMMLPKF
- phage ELISA signal ratio [6]: 2.63

Binder: TMMPIWSEGQWWWGHI
- phage ELISA signal ratio [2]: 3.17
